Data taken from PubChem BioAssay AID1863 (Southern Research Specialized Biocontainment Screening …, 2009).
Among all 300,000 compounds or so, about 480 (0.16%) were called active.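 The calls were made as follows: active = inhibition over 29.93%, a cutoff 3 SD above the screen mean, later confirmed by dose response; inconclusive = inhibition over 29.93% but no dose response follow-up; inactive = inhibition at most 29.93% or unconfirmed.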 A selection follows. Results with a measured potency or affinity are listed apart. Peptide text beside a SMILES is read from it. * marks the point of attachment. Boc = CC(C)(C)OC(=O)*

Assay: inhibitors of PhoP regulon expression, primary screen, Salmonella Typhimurium, GFP reporter (AID 1863);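 also: 0% = low Mg2+ inducing control and 100% = high Mg2+ repressing control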
Settings: S. Typhimurium PhoP-regulated promoter GFP reporter, 4 h; at 50 µM; stronger effect = higher value

inhibition, inactive:
COCC(=O)Nc1ccc(N2CCN(c3ccccc3)CC2)c(F)c1 21.5%
Cc1ccc(SCCc2ccc(C)nc2)cc1 9.59%
CCNC(=S)NNC(=O)c1ccccc1Cl 8.03%
COCCCNC(=S)NNC(=O)c1ccccn1 8.59%
C=CCOC(=O)C1=C(C)NC(SCC(=O)Nc2nccs2)=C(C#N)C1c1cccs1 (centres undefined) -14.1%
CCOC(=O)Cn1cnc2sc(C(=O)OC)c(C)c2c1=O -1.36%
Cc1ccc(NC(=O)Nc2ccccc2)cc1[N+](=O)[O-] -2.21%
O=C(Nc1ccc(Cl)c(Cl)c1)Nc1ccccn1 8.31%
O=C(Nc1ncc([N+](=O)[O-])s1)c1ccccc1Br -1.22%
O=C(Nc1ccccc1)Nc1ccc(F)c([N+](=O)[O-])c1 8.9%
O=C(CCS(=O)(=O)c1ccccc1)Nc1ncc([N+](=O)[O-])s1 11.2%
O=C(Nc1ccc(Cl)c(Cl)c1)Nc1ccccc1C(=O)O 4.95%
CCN(CC)P(=O)(c1ccccc1)c1c(C)nc2ccccn12 (centres undefined) -1.09%
CC12CCC(C(=O)NC3CCCC3)(CC1=O)C2(C)C (centres undefined) -12.7%
COc1ccc(-c2nnn(CC(=O)N(CC3CCCO3)C(C(=O)NC(C)(C)C)c3ccco3)n2)cc1OC (centres undefined) 2.77%
COCCCNC(=O)CN(c1cc(Cl)cc(Cl)c1)S(C)(=O)=O -4.71%
N#CCOc1nc(N2CCOCC2)nc(N2CCOCC2)n1 -1.4%
COc1ccc(CN(CC(=O)NCC2CCCO2)C(=O)CNS(=O)(=O)c2ccc(C)cc2)cc1 (centres undefined) -1.33%
CC(NC(=O)C1CCN(S(=O)(=O)c2ccc3nc4c(c(C(=O)O)c3c2)CCCC4)CC1)c1ccccc1 (centres undefined) -8.3%
CCN(CC)S(=O)(=O)c1ccc(OC)c(NS(=O)(=O)Cc2ccccc2)c1 6.46%
O=C(O)c1cccc(Nc2ncnc3sccc23)c1 -0.32%
COc1ccccc1N1CCN(CC(=O)c2c(C)[nH]c3cc(C)ccc23)CC1 -0.55%
CC(C)c1nnc(NC(=O)c2ccc(S(=O)(=O)N3CCOCC3)cc2)s1 -9.01%
O=C(NCCC1=CCCCC1)c1ccc2c(c1)N(Cc1ccccc1)C(=O)CS2 6.9%
CCOC(=O)c1ccc2c(c1)n(CC)c(/C=C/N(C)c1ccccc1)[n+]2CC -11%
CCn1c(/C=C/N(C)c2ccccc2)[n+](CC)c2ccc(Cl)cc21 -2.39%
COc1ccc(C(=O)N2CCN(Cc3ccccc3)CC2)cc1[N+](=O)[O-] -3.7%
O=C(NCCCn1ccnc1)c1ccc(Br)cc1 12.6%
O=C(Oc1ccc(Cl)c2cccnc12)c1ccco1 19.6%
Cc1ccc(S(=O)(=O)Nc2ccc(O)c3ncccc23)cc1 10.5%
Oc1c(Cl)cc(CN2CCCCC2)c2cccnc12 14.1%
Oc1c(I)cc(I)c2cccnc12 -1.32%
Clc1cc2cccnc2c2ccccc12 2.15%
Cc1ccc(S(=O)(=O)Nc2ccc(O)c3cccnc23)cc1 6.3%
O=c1oc2ccccc2c(O)c1Cc1cc(Cl)c2cccnc2c1O -10%
O=C(Oc1c(Cl)cc(Cl)c2cccnc12)c1cccs1 14.3%
CCC(=O)c1cc2c(cc1NC(=O)c1ccccc1)OCCO2 5.62%
CN(C)S(=O)(=O)c1ccc(N2CCCC2)c(C(=O)Nc2nc(-c3ccc(F)c(F)c3)cs2)c1 3.09%
Cc1ccc(CN2C(=O)NC(Cc3c[nH]c4ccccc34)C2=O)cc1 (centres undefined) 4.26%
COC(=O)c1cc(NC(=O)CC2SCCNC2=O)cc(C(=O)OC)c1 (centres undefined) -10.7%
COc1ccc(/C=N/Nc2cc(N(C)C)nc(N(C)C)n2)cc1 -15.8%
CC(C)(C)c1ccc(C(=O)N2CCC(C(=O)NCc3ccncc3)CC2)cc1 -6.15%
O=C(NCc1cccs1)c1cc(S(=O)(=O)N2CCCCC2)ccc1Cl 2.07%
COc1cc(C(=O)NCc2cccc3ccccc23)ccc1OCc1ccccc1 -2.04%
COc1ccc(/C(N)=N/O)c(OC)c1 -1.42%
Nc1ccc(-n2ccnc2)cc1 1.57%
CCOc1ccc(CSC(=N)N)cc1[N+](=O)[O-] 41%
CCCOc1ccc(Br)cc1CSC(=N)N 55.8%
CCCCOc1ccc(CSC(=N)N)cc1Cl 0.89%
COc1ccc(CSC(=N)N)cc1[N+](=O)[O-] 5.38%
COc1ccc(Br)cc1CSC(=N)N 5.81%
CCOc1ccc(Br)cc1CSC(=N)N 26.3%
C/C(=N\NC(=O)CNC(=O)c1ccc(F)cc1)c1ccco1 4.52%
Cc1ccc(NC(=O)N[C@@H](CC(C)C)C(=O)O)c(C)c1 -7.38%
O=C(NCc1ccccn1)Nc1ccccc1Cl -6.1%
CCN(CCN1CCCC1)C(=O)C1CCC(=O)N(CCCN2CCOCC2)C1 (centres undefined) 2.18%
CCCCCCn1c(N2CCCC2)nc2c1c(=O)[nH]c(=O)n2C 2.66%
O=C1CCCN1CCCNS(=O)(=O)c1ccccc1 10.7%
Cc1cc(C)nc(N/C(=N\S(=O)(=O)Cc2ccccc2)Nc2cccc(Cl)c2C)n1 8.54%
CC(C)CC(NC(=O)OC(C)(C)C)C(=O)NC(C(=O)N1CCCC1C(N)=O)C(C)C (stereo not drawn) (Boc-Leu-Val-Pro-NH2; configuration not given here) -6.98%
CC(C)(C)OC(=O)N1CCC[C@@H]1CO 1.69%
CCCC(=O)N1CC(=O)Nc2ccc(C)cc2C1c1ccccc1 (centres undefined) -6.57%
S=C(NCc1ccccc1)N1CCCCC1 0.84%
O=S(=O)(NCC(c1ccc2c(c1)OCO2)N1CCOCC1)c1ccc(Cl)cc1 (centres undefined) -2.72%
